# Source: PubChem BioAssay AID1851 (National Center for Advancing Translational Sciences (NCATS), 2009)
# In all, about 16,000 compounds went through this assay and about 5,700 (36%) were called active. Not shown: some 24% with an inconclusive outcome. Calls come from the whole dose curve; as a rule, active = well fitted curve in the direction sought with a large enough effect; inconclusive = small, poorly fitted or top-dose-only effect, or effect the other way; inactive = no such curve, though single readings can be large or run the other way. The list shows a part of the results.
# Molecular target: Cytochrome P450 1A2 (Homo sapiens) (UniProt P05177)
# Sequence (P05177 whole entry, looked up): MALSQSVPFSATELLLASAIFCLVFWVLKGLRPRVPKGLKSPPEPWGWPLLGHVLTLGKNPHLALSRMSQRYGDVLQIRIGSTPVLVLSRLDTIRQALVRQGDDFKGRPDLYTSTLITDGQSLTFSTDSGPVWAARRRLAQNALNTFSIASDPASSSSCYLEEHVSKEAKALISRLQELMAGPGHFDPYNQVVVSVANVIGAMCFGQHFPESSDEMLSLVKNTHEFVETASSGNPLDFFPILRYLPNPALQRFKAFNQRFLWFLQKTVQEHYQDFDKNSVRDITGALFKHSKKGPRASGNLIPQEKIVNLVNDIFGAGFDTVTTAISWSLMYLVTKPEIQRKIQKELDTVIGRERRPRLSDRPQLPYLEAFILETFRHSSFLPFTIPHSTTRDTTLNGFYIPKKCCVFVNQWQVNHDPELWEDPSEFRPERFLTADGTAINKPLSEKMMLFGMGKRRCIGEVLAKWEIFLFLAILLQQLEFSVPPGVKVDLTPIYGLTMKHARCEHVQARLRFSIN
# Experiment: Cytochrome panel assay with activity outcomes
# Conditions: recombinant CYP, pro-luciferin dealkylation, luminescence, p450-cyp1a2; series mostly up to 57.1 µM
# % is set by controls: 0 for no effect and ±100 for the full control effect.
Compound,AC50,"activity, negative = inhibition"
O=C(O)c1cc(C(=O)O)nc(C(=O)O)c1,–,-9.81% [at 11.4 µM] (inactive)
O=C(CN(Cc1ccco1)C(=O)c1ccccc1)Nc1ccc(Cl)c(Cl)c1,14.1 µM (active),–
CCC1=NN(C(=O)CCc2ccccc2)C(O)(C(F)(F)F)C1 (stereo unspecified),11.2 µM (active),–
Cc1ccccc1N1C(=O)c2cc(S(N)(=O)=O)c(Cl)cc2N[C@H]1C,inactive,–
CN(C)C[C@H]1CCC2=C(C1=O)C(c1ccc(Cl)c(Cl)c1)C1=C(CC[C@H](CN(C)C)C1=O)O2,–,-2.04% [at 2.29 µM] (inactive)
O=C(NCc1ccccc1)c1sc(=S)n2c1[nH]c(=O)c1ccccc12,8.91 µM (active),–
COc1ccc(S(=O)(=O)N2CC3CCCN3c3ccc(C(F)(F)F)cc32)cc1 (stereo unspecified),12.6 µM (active),–
Cc1ccc(C(c2nnnn2CC2CCCO2)N2CCN(C(=O)c3ccco3)CC2)cc1 (stereo unspecified),inactive,–
CCC(C(=O)N1CCOCC1)n1c(C(=O)OC)cc2occc21 (stereo unspecified),inactive,–
CN1CCN(c2ncc3nc(-c4cccc(C#N)c4)c(=O)n(Cc4ccc(F)cc4)c3n2)CC1,inactive,–
CC(C)NC(=O)/C(=N\O)c1ccccc1,inactive,–
CC1(C)C2([N+](=O)[O-])CN3CC1([N+](=O)[O-])CN(C2)C31CCCC1,inactive,–
O=C1C2CCCN2C(c2ccc(F)cc2)N1c1nccs1 (stereo unspecified),3.16 µM (active),–
CCN(CC)C[C@@H](O)c1ccc2ccc3ccccc3c2c1,0.794 µM (active),–
O=C(O)c1cc(=O)[nH]c(SCc2ccccc2)n1,–,-12% [at 11.4 µM] (inactive)
O=C(CSc1ccccc1C(=O)O)NCc1ccco1,inactive,–
COc1cnc(-c2ccccn2)nc1Oc1ccc(Cl)c2ccccc12,5.62 µM (active),–
COc1ccc(NC(=O)c2cc(-c3ccccc3Cl)no2)cc1,2.24 µM (active),–
CC(C)NC(=O)c1ccccc1NC(=O)/C=C/c1ccc([N+](=O)[O-])cc1,inactive,–
Cc1cc(C)cc(-n2nnnc2-c2cn(C)nc2C(F)(F)F)c1,inactive,–
CCN(/C=N/c1sc2c(c1C#N)CCCCC2)CC,2.51 µM (active),–
COc1ccc2nc(NC(C)=O)sc2c1,3.55 µM (active),–
Cc1ccc2c(c1)C1(SCCS1)C(=O)N2,0.891 µM (active),–

Compound,AC50,"activity, negative = inhibition"
CC(=O)NCCc1ccc(O)c(O)c1,inactive,–
Cc1cnc(CNc2ccnc(-c3ccccc3C)n2)cn1,12.6 µM (active),–
COc1ccc(/C(O)=C2/C(=O)C(=O)N(CCCC(=O)O)C2c2ccc(OC)cc2)cc1 (stereo unspecified),inactive,–
O=c1c(-c2ccc(F)cc2)nc2cnc(Oc3cccc(Cl)c3)nc2n1C1CC1,0.316 µM (active),–
COc1cc(C(=O)N2CCC(NC(=O)C(Cc3ccc(C(C)C)cc3)NC(C)=O)CC2)cc(OC)c1OC (stereo unspecified),inactive,–
COc1ccc(OCc2nnc(SCC(=O)N3c4ccccc4Sc4ccc(Cl)cc43)o2)cc1,inactive,–
COc1ccc(C2N=C(N)N=C(N)N2c2ccccc2OC)cc1OC (stereo unspecified),inactive,–
Fc1cccc(NC(=S)NCCCN2CCOCC2)c1,inactive,–
COCCNc1ncnc2ccc(-c3ccccc3C(F)(F)F)cc12,1.58 µM (active),–
O=P(O)(COc1ccccc1)COc1ccccc1,inactive,–
CC(C)C(=O)NC(=S)Nc1ccccc1C(=O)Nc1ccccc1,6.31 µM (active),–
Cc1ccc(N(C(C)C(=O)Nc2cc(Cl)ccc2Oc2ccccc2)S(C)(=O)=O)cc1 (stereo unspecified),inactive,–
CCOC(=O)Cn1c(-c2ccccc2)nc2ccccc2c1=O,0.447 µM (active),–
COc1cc(C2C(C(=O)OCCC#N)=C(C)NC3=C2S(=O)(=O)c2ccccc23)cc(OC)c1OC (stereo unspecified),inactive,–
Cc1oc(-c2ccccc2Cl)nc1CSCC(=O)NC1CC1,15.8 µM (active),–
O=C(O)CC(c1ccccc1)n1cnnn1 (stereo unspecified),inactive,–
CCOC(=O)c1nnn(-c2nonc2N)c1-c1ccc(C)cc1,0.891 µM (active),–
C#C[C@]1(O)CC[C@@H]2[C@H]3CCc4cc(OC)ccc4[C@@H]3CC[C@@]21C,0.501 µM (active),–
C[C@@H]1[C@H]2CC[C@@H]3[C@@H]4CC=C5C[C@@H](N(C)C)CC[C@]5(C)[C@@H]4CC[C@@]32CN1C,inactive,–
Cn1c(=O)c(-c2ccccc2)nc2cnc(OCc3ccccc3)nc21,1.58 µM (active),–
Nc1ccc(S(=O)(=O)Nc2ccc(Cl)nn2)cc1,inactive,–
COc1ccc(-n2nc3cc(C)c(NC(=S)NC(=O)c4ccccc4C)cc3n2)cc1,inactive,–
O=C(Nc1cccnc1)C1COc2ccccc2O1 (stereo unspecified),11.2 µM (active),–

Compound,AC50,"activity, negative = inhibition"
C[C@@H](c1ccccc1)N1C(=O)[C@H]2[C@H]3[C@H](O)[C@H](O)C/C(=N/OC[C@@H](O)COCc4ccco4)[C@H]3CC[C@@H]2C1=O,–,-3.98% [at 11.4 µM] (inactive)
Nc1nc(N)c(CCCCc2ccccc2)c(N)n1,–,-0.16% [at 2.29 µM] (inactive)
C1COC(NC(C2CC2)C2CC2)=N1,–,-0.549% [at 25.6 µM] (inactive)
CN1CCN(S(=O)(=O)c2ccc3[nH]cc(C(=O)O)c(=O)c3c2)CC1,inactive,–
CCOC(=O)c1[nH]c2ccc(Cl)cc2c1-c1ccccc1,0.398 µM (active),–
CO[C@@H]1/C=C\CC(=O)N[C@@H](C)C(=O)OC[C@H](NS(=O)(=O)c2ccc(C)cc2)[C@H](C)/C=C\CC(=O)OC[C@H]1C,–,8.52% [at 11.4 µM] (inactive)
CCOC(=O)C1=C(C)N=C2c3ccccc3C(=O)C2C1c1ccc(Cl)cc1 (stereo unspecified),3.16 µM (active),–
NC[C@@H]1O[C@H](C23CC4CC(CC(C4)C2)C3)Cc2c1ccc(O)c2O,inactive,–
O=S(=O)(c1ccc(F)cc1)N1CCCC(CO)C1 (stereo unspecified),inactive,–
COc1ccccc1CNc1ccnc(-c2ccccc2Cl)n1,5.01 µM (active),–
CC(C)NC(=O)N1CC[C@@]2(CCCN(C(=O)c3cccc(F)c3)C2)C1,inactive,–
COc1ccc(C(=O)N2CCC3(CC2)CN(c2ccncc2)C3)cc1,inactive,–
CN(C)CCNC(=O)C1CCCNC1=O (stereo unspecified),inactive,–
CN(C)C(=O)c1ccc(-c2ccc3ncnc(NCc4cccs4)c3c2)cc1,15.8 µM (active),–
CCOC(=O)c1ccc(Nc2nc(-c3cccnc3)nc3ccccc23)cc1,6.31 µM (active),–
O=C(NCc1ccccc1)C(c1cccs1)N(Cc1cccs1)C(=O)c1cnccn1 (stereo unspecified),inactive,–
CN(C)[C@@H]1C(=O)C(C(N)=O)=C(O)[C@]2(O)C(=O)C3=C(O)c4c(O)ccc(Cl)c4[C@H](O)[C@H]3C[C@@H]12,inactive,–
O=C(Nc1ccccc1N1CCN(C(=O)c2ccc(Cl)cc2)CC1)c1cc(Br)ccc1Cl,inactive,–
CC(C)(C)NC(=O)C(c1ccccn1)N(C(=O)C1CSC(=O)C1)c1ccc(F)cc1 (stereo unspecified),inactive,–
O=C(c1ccc(Cl)cc1)N1CCN(c2cc(=O)[nH]nc2-c2ccccc2)CC1,inactive,–
COc1cccc(NC(=S)N(CCc2nc3cc(C)c(C)cc3[nH]2)Cc2cccnc2)c1,14.1 µM (active),–
CC(C)(C)c1ccccc1OCCN1CCCC1,15.8 µM (active),–
CCCN(C(=S)Nc1ccccc1)C1CCS(=O)(=O)C1 (stereo unspecified),inactive,–

Compound,AC50,"activity, negative = inhibition"
CCOC(=O)C1CCN(C(=O)C2CCN(S(=O)(=O)N3CCCC3)CC2)CC1,inactive,–
Cn1c(-c2ccccc2)cnc1N,17.8 µM (active),–
CCOC(=O)c1nn(-c2ccccc2)c(-c2ccccc2)c1C(=O)c1ccccc1,inactive,–
N#Cc1cccc(-c2cncnc2NCc2cccs2)c1,1.58 µM (active),–
COc1ccc(OC)c2[nH]c(=O)c(CCNC(=O)COc3ccccc3)cc12,11.2 µM (active),–
Cc1ccccc1NC(=O)c1cccc2nc3ccccc3nc12,2 µM (active),–
N#Cc1ccc(CN2CCCC3(CCN(C(=O)c4cccc(F)c4)CC3)C2)cc1,inactive,–
Cn1c(C(F)(F)F)nc2c(=O)oc3ccccc3c21,0.158 µM (active),–
CCCc1nnc(NC(=O)CCC(=O)N2CCN(c3ccccn3)CC2)s1,inactive,–
Cc1cccc(C(=O)NNC(=O)C2CCCO2)c1 (stereo unspecified),inactive,–
CC(C)C(NC(=O)C1CCCCC1)C(=O)NC1CCN(Cc2ccccc2)CC1 (stereo unspecified),inactive,–
Fc1ccc(C(OCCCc2cnc[nH]2)c2ccc(F)cc2)cc1,0.1 µM (active),–
O=C(c1ccncc1)N1CCC2(CC1)CN(c1ccccc1)C2,inactive,–
CSc1c(-c2ccccc2)nc2ccccc2c1C(=O)O,inactive,–
CCOC(=O)c1c(C)n(C)c2ccc(OC)c(NC(=O)CN3CCCCC3)c12,15.8 µM (active),–
CCCC[C@@H]1C[C@H]1C(NC(=O)c1ccc(-c2ccccc2)cc1)c1ccc(-c2ccccc2)cc1 (stereo partly specified),inactive,–
CC1=NN(c2ccccc2)C(=O)C1C(=O)c1ccc(Cl)cc1 (stereo unspecified),inactive,–
CC(=O)N(/N=C1\Sc2ccccc2C1=O)c1ccccc1C,14.1 µM (active),–
Cn1nc(C(F)(F)F)c(/C=N/OCc2c(Cl)cccc2Cl)c1Cl,1.26 µM (active),–
O=C(Nc1cccc(F)c1)N1CC[C@@]2(CCCNC2)C1,inactive,–
O=[N+]([O-])c1ccc(Nc2nc3ccccc3s2)cc1,–,-20% [at 11.4 µM] (inactive)
Oc1ccc(OCc2ccccc2)cc1,1.58 µM (active),–
